Compounds with a hit are over-represented: about 1.8% of the library has one in this group of screens.
Myeloid diff 2: promotes myeloid progenitor differentiation. ER-HoxA9 myeloid progenitors, lysozyme-GFP differentiation, flow cytometry. calls only at 10 µM. actives 1% (n = 360,000);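 active = normalized GFP-positive differentiation at or above the plate's own cutoff, the solvent-only control mean plus 3 SD; inconclusive = no clear call, values can overlap the other calls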;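 note: cells exposed to compound for four days before flow analysis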
NPR1 activator: GC-A (human) enzyme activation | activation, % at 10 µM | AID 1671463 | actives 0.14% (n = 370,000) | P16066 | HEK293 GC-A cells, cGMP TR-FRET, EC30 ANP; 0% at EC30 ANP, 100% saturating ANP; in the data active = activation above about 40%
GC-B act: GC-B (human) receptor activation | P20594 | HEK293-GC-B cells, CNP EC30, cGMP TR-FRET; 0% at EC30 CNP, 100% saturating CNP | activation, % at 10 µM | actives 0.11% (n = 370,000) | AID 1920062;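 active = activation at 10 µM reaching about 35% in either raw or pattern-adjusted values, limit read from the data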
Exocytosis inh: blocks lytic granule exocytosis; TALL-104 LAMP-1 surface exposure, flow cytometry; cells stimulated with thapsigargin and PMA; inhibition, % at 10 µM; actives 0.66% (n = 360,000); AID 651702;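 active = inhibition above about 55%, limit read from the data; inconclusive = no clear call, values can overlap the other calls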
Numbers without * were called inactive; i = inactive; ? = inconclusive; / = not tested or not shown; + = active, no number.

SMILES	Myeloid diff 2	NPR1 activator	GC-B act	Exocytosis inh
CCCc1c(NC(=O)Nc2ccc(F)cc2)cnn1-c1ccc(Cl)cc1	+	4	1	-2
OC(COc1ccccc1)CN1CCCCCC1 (centres undefined)	i	0	-3	-1
Cc1ccc(C)c(N(C)C(=O)c2cc3c(=O)[nH]c4ccc(C)cc4c3s2)c1	i	35	37*	5
CCN(CC)CCN(C(=O)c1cccc(N2C(=O)CCC2=O)c1)c1nc2cc3c(cc2s1)OCO3	i	-4	-2	5
CC(=O)NC(=S)Nc1cccc2ccc(C)nc12	i	0	-12	-3
CC(C)C(NS(=O)(=O)c1c(Cl)cccc1Cl)C(=O)OCC(=O)c1c[nH]c2ccccc12 (centres undefined)	+	-14	-5	1
O=C(NCCNC(=O)Nc1ccc(Cl)cc1)Nc1ccc(Cl)cc1	+	2	-1	1
O=C(NCCN1C(=O)S/C(=C\c2ccc(Cl)c([N+](=O)[O-])c2)C1=O)C1=COCCO1	i	11	6	8
COc1ccc(Cl)cc1NC(=O)C1CC(=O)N(C2CCCCC2)C1 (centres undefined)	+	0	10	3
CC(=O)N(c1ccccc1C)C1CCCC1	i	4	2	-9
NC(=O)c1sc2cc(C(F)(F)F)cnc2c1-c1cccs1	i	2	-1	8
O=C(N/N=C/c1cn(-c2ccccc2)nc1-c1cc2ccccc2o1)c1cccnc1	i	-28	-12	75*
c1ccc(Cn2nnc3c(N4CCCCCC4)ncnc32)cc1	i	-3	7	-3
COc1ccc(/C=N/NC(=O)c2ccc(CSc3nc(C)cc(C)n3)cc2)c(OC)c1OC	+	-2	1	-4
C#CC[N+](C)(C)CC#Cc1ccc(Cl)cc1	i	0	-3	-1
CC(C)(C)c1ccc(OCC(=O)Nc2ccc3c4c(cccc24)C(=O)NC3=O)cc1	+	-7	-5	-1
CCOC(=O)[C@]12CCCC=C1N(CCCOC)C(=O)[C@@H]2CC(=O)N1CCC(c2ccccc2)CC1	/	-2	-1	/
COCCN1Cc2cccc(C(=O)Nc3ccc(C)cc3)c2C1=O	i	8	-1	-3
O=c1c2c([N+](=O)[O-])cc([N+](=O)[O-])cc2sn1Cc1ccccc1	i	16	11	-20
Cc1ccccc1C(=O)N1CCC(C(=O)Nc2ccc(S(=O)(=O)N3CCCC3)cc2)CC1	+	-6	-1	0
Cc1cc(SCC(=O)OC/C(O)=C(\C#N)c2nc3ccccc3[nH]2)c(C)cc1Br	i	3	4	-2
COc1ccc(C(=O)N2CCC(Oc3cccnc3)CC2)c(OC)c1	/	3	1	/
COCC(=O)N(C)CC1CCCN(CCc2ccccc2OC)C1 (centres undefined)	i	2	2	3
CCC1(C)CC2(CCCN(CCC(=O)c3ccccc3)C2)CCO1 (centres undefined)	i	43*	-1	-3
CC12CCC(=O)N1C(C(=O)Nc1nc(-c3ccc(F)cc3)cs1)CS2 (centres undefined)	i	46*	4	-3
SMILES	Myeloid diff 2	NPR1 activator	GC-B act	Exocytosis inh
O=C(NCC(c1cccs1)N1CCc2ccccc21)c1ccccc1 (centres undefined)	+	-2	-2	1
Cc1ccc2nc(-c3ccco3)c(CC3CCCCC3)n2c1	i	/	/	14
CCC(c1ccc(OC)cc1)c1cn(C)c2ccccc12 (centres undefined)	/	-7	-1	/
CC(C)N1CC2(CC(c3ccccc3F)=NO2)CN1C(=O)c1ccco1 (centres undefined)	i	1	-1	-2
O=C1c2cccc3c([N+](=O)[O-])ccc(c23)C(=O)N1c1nccs1	?	28	21	85*
CN(C)CCNC(=O)/C(=C/c1ccc(-c2cccc([N+](=O)[O-])c2)o1)NC(=O)c1ccccc1	i	-7	-3	16
C[C@@H]1CCN(C2CC2)S(=O)(=O)c2ccc(N3CC[C@@H](N(C)C)C3)cc2O1	/	1	2	/
C[n+]1ccccc1/C=C1\Sc2ccccc2N1CCO	i	-7	-10	1
C=CCCC1(CCC)C(=O)/C(=C(\O)c2ccccc2)C(=O)C(CCC)=C1OC (centres undefined)	/	-4	-5	/
NNC(=O)c1nc[nH]c1C(=O)Nc1ccccc1[N+](=O)[O-]	i	-5	1	1
O=[N+]([O-])c1ccc(Nc2nc(NC3CCCCC3)nc(N3CCCC3)n2)cc1	i	4	0	78*
COc1ccc2oc(C(=O)OCC(=O)c3ccc4c(c3)OCCO4)c(C)c2c1	+	0	-2	3
CS(=O)(=O)N(CC(=O)Nc1ccc(CC#N)cc1)c1ccc(C23CC4CC(CC(C4)C2)C3)cc1	+	-9	1	0
Cc1ccc(C(=O)NNC(=O)CCC(=O)NCc2ccccc2)cc1Br	+	2	-2	0
CCCN(Cc1ccccc1)C(=S)Nc1ccc(SC(F)F)cc1	i	-1	0	90*
COn1c(=O)c(-c2cccs2)[n+]([O-])c2ccccc21	i	-1	-2	-1
CCOC(=O)Cn1ccc(NC(=O)COc2ccc(F)cc2F)n1	i	41*	-3	-3
CC(C)(N[C@@H](Cc1c[nH]c2ccccc12)C(=O)NCCCc1ccccc1)C(=O)NCc1ccccc1	/	-3	-5	/
Oc1ccc(C=Nc2ccccc2-c2nc3ccccc3[nH]2)cc1	i	39	45*	-5
COc1cc(Cl)ccc1OCc1cc(C(=O)N[C@H]2CCCCNC2=O)no1	i	60*	3	3
N#Cc1sc2nc(-c3cccs3)cc(-c3ccc(F)cc3)c2c1N	+	18	5	-3
CCN(CC)c1nc(Nc2ccc([N+](=O)[O-])cc2)nc(N(CC)CC)n1	i	-5	-9	107*
COc1ccc(-n2c(COc3ccc(C)cc3)nnc2SCC(N)=O)cc1	+	-9	-11	-1
CC1=C(C(=O)N(C)C)CC(CC(=O)NC(c2ccccc2)c2ccccc2)C(=O)N1CCCN1CCCC1=O (centres undefined)	+	-1	-2	-1
Cc1cccc2sc(NC(=O)CN(C)S(=O)(=O)c3ccc(Br)s3)nc12	i	14	0	0
O=C(C(=Cc1ccc(F)cc1)c1ccccc1)c1ccc(O)cc1	i	68*	3	1

From PubChem
